Assay outcomes as filed in PubChem.
LASV entry inh – qHTS for Inhibitors of binding or entry into cells for Lassa Virus | Lassa virus pseudotype entry inhibition, cell reporter | Potency, µM (top dose mostly 37.9 µM), for inactives: at the top dose activity change, negative = inhibition, hits mostly inhibitors | 300,000 compounds, 1.2% hits | AID 540256, 2011; calls by dose curve; tested in HEK293 cells; also: potency is read from the fitted curve at half-maximal effect; nearly all actives have a fitted effect of over 50% in size
Vaccinia Venus – qHTS for Stage-Specific Inhibitors of Vaccinia Orthopoxvirus: Venus Reporter Primary qHTS. Vaccinia virus Venus reporter expression, fluorescence. Potency, µM (highest dose often 36.5 µM), inactives show at the top dose activity change, negative = inhibition, actives largely listed as inhibitors. 330,000 compounds, 0.46% hits; calls by dose curve; tested in A549 cells; also: potency is read from the fitted curve at half-maximal effect; nearly all actives have a fitted effect of over 30% in size
Vaccinia mCherry – qHTS for Stage-Specific Inhibitors of Vaccinia Orthopoxvirus: mCherry Reporter Primary qHTS; 310,000 compounds, 0.63% hits; Vaccinia virus mCherry reporter infection, fluorescence; Potency, µM (titrated, usually from 36.5 µM), inactives show top-dose activity change, negative = inhibition, hits mostly inhibitors; calls by dose curve; tested in A549 cells; also: potency is read from the fitted curve at half-maximal effect; nearly all actives have a fitted effect of over 35% in size
HCV inhibitor – qHTS Assay for Inhibitors of Hepatitis C Virus (HCV); Huh7.5.1 HCVcc-Cre infection, luciferase reporter, 44 h; Potency, µM (top dose mostly 41.8 µM), for inactives: at the highest dose activity change, negative = inhibition, usual class: inhibitors; 340,000 compounds, 3.4% hits; active = well fitted inhibition curve with a large enough effect; inconclusive = small, poorly fitted or top-dose-only effect, or another doubt; inactive = no such curve, though single readings can be large or run the other way; also: potency is read from the fitted curve at half-maximal effect
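Compounds are dispensed onto cells plated 4 h earlier at 1,000 per well, with HCVcc-Cre virus (about 0.5 moi) added next. Following 44 h of culture, luminescent signal is measured for 15 sec after 15 min with substrate at room temperature.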
HCMV antiviral – qHTS Assay for inhibitors of the human cytomegalovirus (HCMV); HFF cells, HCMV-luciferase reporter, 72 h; active compounds read low; activity change, negative = inhibition, % at 57.5 µM; 410,000 compounds, 4.5% hits; AID 1259415, 2018; in the data active = activity change below about -60%; inconclusive = no clear call, values can overlap the other calls; inactive = above about -39%
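Cell-based, HFFs, 1000 cells/well, 16 h 37C; cpds in DMSO + HCMV-luc, MOI 1 PFU/cell; 72 h 37C; OneGlo luminescence after 5 min RT; norm. to buffer vs Salinomycin 10uM.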
Marburg entry inh – qHTS for inhibitors of binding or entry into cells for Marburg Virus; Marburg virus pseudotyped entry inhibition, cell reporter; Potency, µM (series often up to 37.8 µM), inactives show top-dose activity change, negative = inhibition, most hits filed as inhibitors; 300,000 compounds, 1.8% hits; AID 540276, 2011; calls by dose curve; tested in HEK293 cells; also: potency is read from the fitted curve at half-maximal effect
* hit, by the source's call; i = inactive; ? = inconclusive; / = not tested or not shown; ! = a repeat was not active; [ ] = dose if it differs, or a comment. This is a sample that favours compounds with a hit; in the whole collection about 7.8% have one here. % is scaled to controls: 0 for no effect and ±100 for the full control effect.

SMILES | LASV entry inh | Vaccinia Venus | Vaccinia mCherry | HCV inhibitor | HCMV antiviral | Marburg entry inh
Cc1ccc(NC(=O)c2cnc3sc(N4CCOCC4)nn3c2=O)cc1N(C)C | / | ? | ? | / | -2 | 7%[46.1 µM]
COc1ccc(NC(=O)N2CCN(c3ccc([N+](=O)[O-])cc3)CC2)cc1OC | ? | -8% | i | 10µM* | -34 | ?
CCc1ccc(NCc2cc3cc4c(cc3n(CC(=O)Nc3cccc(OC)c3)c2=O)OCO4)cc1 | -5%[46.1 µM] | 8% | 0% | / | 30 | /
CCc1ccc(-c2cc(C)no2)cc1S(=O)(=O)NCCCN1CCN(c2ccccc2)CC1 | / | 10%[7.34 µM] | -7%[7.34 µM] | 2µM* | ? | /
O=C(Nc1ccc2c(c1)OCCO2)c1cccc2nc3ccccc3nc12 | -29% | / | / | ? | -92* | ?
COc1cc2nc(C)sc2cc1SC | 13% | / | / | ? | 20 | -2%
Cn1nnnc1Sc1ncnc2scc(-c3ccc(-c4ccccc4)cc3)c12 | / | / | / | / | -97* | /
COc1cccc(CNC(=O)c2ccc3nc(N4CCCCC4)sc3c2)c1OC | / | -13% | -10% | / | 14 | 3%[46.1 µM]
CCOC(=O)N1CCN(C(=O)C2CCN(S(=O)(=O)c3c(C)cc(C)cc3C)CC2)CC1 | ? | / | / | -14% | -107* | 11%
Cc1cc(Cl)ccc1OCC(=O)NC1CCCC1 | -6% | -21% | -27% | ? | -74* | ?
Cc1cc(-c2ccnc(-n3ncc(C(=O)NCC(C)(C)N4CCOCC4)c3C)n2)c(C)s1 | / | 22% | 8% | / | / | /
COC1=CC(=O)c2nc(Cl)ccc2C1=O | / | ? | ? | / | -101* | /
CCCC[C@H]1CN2[C@@H](CC[C@@H](C)[C@@H]2c2ccc(Br)cc2)C(=O)O1 | / | / | / | / | / | 2%[14.2 µM]
Cn1cnc(S(=O)(=O)N2CCC(C(=O)Nc3ccc(C#N)cc3)CC2)c1 | 10%[46.1 µM] | -2% | -7% | / | 12 | /
COc1cc(OC)c2c(=O)cc(-c3ccccc3)oc2c1 | / | 3% | -6% | ? | 120 | /
CN(C(=O)c1ccco1)c1nc2c(s1)CCCC2 | 6.3µM* | -9% | -11% | -11% | 72 | ?
O=[N+]([O-])c1cccc(S(=O)(=O)c2ccc(N3CCCCC3)c([N+](=O)[O-])c2)c1 | -10% | -16% | i | 8.9µM* | -20 | -20%
c1ccc(Nc2nc(-c3ccncc3)cs2)cc1 | ? | -28% | / | ? | 177 | ?
COC[C@H]1OC(=O)c2coc3c2[C@@]1(C)C1=C(C3=O)C2CCC(=O)[C@@]2(C)C[C@H]1OC(C)=O (some centres undefined) | ? | 17% | -11% | / | / | 0.045µM*!
O=[N+]([O-])c1ccc(N=Nc2c(Cl)cc(O)cc2Cl)cc1 | / | ? | ? | 5µM* | -100* | /
CC1=C/C(=N\OS(=O)(=O)c2ccccc2)C(C)=CC1=O | ? | -26% | ? | ? | -100* | ?
FC(F)(F)c1ccccc1NC(=S)N1CCc2ccccc2C1 | ? | / | / | -28% | -27 | ?
Cc1sc(NC(=O)c2cccs2)nc1-c1ccccc1 | -3% | / | / | ? | 114 | ?
Fc1ccc(NC(=S)Nc2ccc3nccnc3c2)cc1 | / | -16% | -10% | -23% | -29 | /
Cn1c(NCC(O)c2ccccc2)nc2c1c(=O)n(Cc1ccc(Cl)c(Cl)c1)c(=O)n2C (centres undefined) | ? | 10µM* | / | ? | ? | ?
SMILES | LASV entry inh | Vaccinia Venus | Vaccinia mCherry | HCV inhibitor | HCMV antiviral | Marburg entry inh
CCOC(=O)c1[nH]c(C)c(CCC(=O)Nc2cc(Cl)ccc2C)c1C | ? | -6% | -4% | / | -14 | /
COc1ccc(C(c2nnnn2Cc2ccc(F)cc2)N2CCN(c3ccc(OC)cc3)CC2)cc1 (centres undefined) | 3.2µM* | -16% | / | -22% | 30 | ?
CN(C)S(=O)(=O)c1ccc(Nc2nc(C3CC3)nc3c2nnn3Cc2ccccc2Cl)cc1 | ? | -19% | i | ? | -79* | -34%
COc1ccccc1Oc1ccc(NC(=O)c2ccc(Cl)cc2)cc1 | -4% | / | / | 2.8µM* | -25 | -14%
C=CCNC(=S)N/N=C/c1ccc(-c2ccc(OC)cc2)o1 | 1.8µM* | ? | ? | ? | 13 | ?
Cc1cc(C)n(-c2nc(SCCN(C)C)c3c4c(sc3n2)COC(C)(C)C4)n1 | ? | / | / | 7.9µM* | 11 | ?
NC(COCc1ccccc1)c1csc(NC(=O)Nc2cccc(C(F)(F)F)c2)n1 (centres undefined) | / | ? | -24% | / | -100* | /
COc1ccc(C(=O)CC(=O)C(=O)Nc2ccc(Cl)cc2)cc1 | -12%[46.1 µM] | -5% | i | 2% | -19 | -23%[46.1 µM]
O=C(CSc1ccc2nnc(-c3ccc(Cl)cc3)n2n1)N1CCCc2ccccc21 | 18% | -7% | -14% | -3% | -34 | -6%
COc1cc(=O)n2c(c1C(=O)NC(C)c1ccco1)CCN(C(=O)c1ccccc1SC)CC2 (centres undefined) | / | 0% | i | / | / | /
CCC(C(=O)OCc1cc(=O)n2nc(C)sc2n1)c1ccccc1 (centres undefined) | ? | -3% | -2% | / | -3 | /
Cc1ccc(C)c(OCC(=O)Nc2ccc3c(c2)OCO3)c1C | ? | ? | -16% | 11µM* | 67 | ?
NC(=NCc1ccccc1)NC(=O)c1nc(Cl)c(N)nc1N | 14% | -28% | 17% | -17% | 14 | 10µM*!
COc1ccc(-c2c(C)nn(-c3ccccc3)c2N)cc1 | ? | -14% | -5% | 2% | 64 | 4%
